This is part of a sample that, as a whole, favours compounds with a hit. Of some 79,000 tested, about 15% had one in any assay. Rule as the data show it: active = growth inhibition above about 70%; inactive = the rest.
Experiments:
[1] = NCI Yeast Anticancer Drug Screen. Data for the rad50 strain (AID 155);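 also: 0% = growth of vehicle-only cultures of the same strain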; conditions: S. cerevisiae rad50 strain growth inhibition; at 50.0 µM; active compounds read high
Method in brief: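 Vehicle-treated cultures provide the reference for the growth inhibition reported for compound-exposed, repair-deficient yeast.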

[2] = NCI Yeast Anticancer Drug Screen. Data for the mec2-1 strain (AID 157); conditions: S. cerevisiae mec2-1 strain, at 50.0 µM, active compounds read high
Method in brief: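 Vehicle-treated cultures served as reference for growth inhibition of compound-exposed mec2-1 yeast.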

[3] = NCI Yeast Anticancer Drug Screen. Data for the sgs1 mgt1 strain (AID 161);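 also: 0% = growth of cultures given vehicle only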; conditions: S. cerevisiae sgs1 mgt1 strain, at 50.0 µM, active compounds read high
Method in brief: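 Genetically altered yeast, compound exposure, growth inhibition relative to vehicle.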

[4] = NCI Yeast Anticancer Drug Screen. Data for the cln2 rad14 strain (AID 165);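 also: 0% = growth equal to vehicle treated cultures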; conditions: S. cerevisiae cln2 rad14 strain, at 50.0 µM, active compounds read high
Method in brief: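 Each compound was tested on cln2 rad14 yeast. Inhibition of growth was calculated against vehicle-exposed controls.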

[5] = NCI Yeast Anticancer Drug Screen. Data for the bub3 strain (AID 167); conditions: S. cerevisiae bub3 mutant strain, at 50.0 µM, active compounds read high
Method in brief: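 Mutant yeast screening strain plus compound; vehicle-treated cultures serve as the 0% inhibition reference.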

[6] = NCI Yeast Anticancer Drug Screen. Data for the mlh1 rad18 strain (AID 175); conditions: S. cerevisiae mlh1 rad18 strain growth inhibition; at 50.0 µM; active compounds read high
Method in brief: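 Vehicle-treated cultures served as the reference for growth inhibition in a yeast strain carrying DNA damage repair alterations exposed to each compound.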

Measured: growth inhibition

CCOC(=O)C(N)Cc1cc(I)c(O)c(I)c1 (stereo unspecified)
inactive: [1] -20.1% | [2] -31.1% | [3] -14.4% | [4] 7.8% | [5] -23.2% | [6] -25.1%

CCC(C(=O)O)C1=CCCc2c(C)ccc(C)c21 (stereo unspecified)
inactive: [1] 23.6% | [2] 13.2% | [3] 21.6% | [4] 25.3% | [5] 11.7% | [6] 23.2%

CCN(CC)CCO/N=C1\CC(c2ccc(OC)c(OC)c2)Oc2ccccc21 (stereo unspecified)
inactive: [1] 3.8% | [2] 13.7% | [3] 2.65% | [4] 26.6% | [5] -9.85% | [6] 9.8%

CCCCCCCCCCOc1ccc(C=NC/C=C/c2ccc(CC)cc2)cc1
inactive: [1] -19.4% | [2] -13.8% | [3] -13.7% | [4] -50.8% | [5] -1.2% | [6] -23.4%

CC1=NC(C(N)=O)C(=O)N1 (stereo unspecified)
inactive: [1] -35% | [2] -23.4% | [3] -15.3% | [4] -30.4% | [5] -8.8% | [6] -0.65%

CCOC(=O)C1=CC(=O)CC(C)(C)O1
inactive: [1] -2.6% | [2] 7.55% | [3] -1.65% | [4] -5.75% | [5] -0.8% | [6] 1.95%

CCCC(=O)Nc1cc(C(=O)O)cc([N+](=O)[O-])c1
inactive: [1] 2.05% | [2] -15.6% | [3] 4.8% | [4] -26.2% | [5] 22.5% | [6] -4.45%

Oc1cccc(C(c2ccccc2)c2ccccc2)c1
inactive: [1] -0.6% | [2] 0.3% | [3] -5.5% | [4] -11.1% | [5] -3.6% | [6] -3.95%

COC(=O)c1c2c(cc3c1CC1(Cc4cc5c(cc4C1=O)CCC5)C3)CCC2 (stereo unspecified)
inactive: [1] -23.4% | [2] -37% | [3] -2.4% | [4] 0.45% | [5] 10.8% | [6] 3.3%

CCC(=O)NN(C(C)=O)c1ccccc1
inactive: [1] 10.3% | [2] -21.4% | [3] 6.4% | [4] -16.2% | [5] 8.8% | [6] 18.9%

C/C(=N/NC(N)=O)c1ccc([N+](=O)[O-])o1
inactive: [1] 29.9% | [2] 9.9% | [3] 30.8% | [4] 16.1% | [5] 14.9% | [6] 47.2%

COc1ccc(C2CC(=O)NC2=O)cc1OC (stereo unspecified)
inactive: [1] 4.8% | [2] 17.4% | [3] -6.55% | [4] -12.2% | [5] 1.8% | [6] -5.65%

c1ccc(CC[n+]2ccncc2)cc1
inactive: [1] -8.75% | [2] 6.8% | [3] -8.4% | [4] -10.2% | [5] 7.15% | [6] -17.3%

COc1cc(C)n2nnnc2n1
inactive: [1] 9.5% | [2] -6.2% | [3] 0.2% | [4] -15.8% | [5] 1.3% | [6] -9.4%

COc1ccc([N+](=O)[O-])cc1OC
inactive: [1] 29.9% | [2] -0.15% | [3] 33.1% | [4] 1.65% | [5] 0.45% | [6] 16.1%

O=C(O)C1Cc2c([nH]c3ccccc23)C(c2cccs2)N1 (stereo unspecified)
inactive: [1] 27.7% | [2] 7.6% | [3] 8.7% | [4] 0.5% | [5] -19.8% | [6] 14.3%

CC(C)c1ccc(/C=C/C(=O)c2ccc(F)cc2)cc1
inactive: [1] 14.6% | [2] 13.5% | [3] 16.5% | [4] 10.1% | [5] 5.05% | [6] 17.6%

O=C(O)c1cccc(NC(=O)C(F)(F)F)c1
inactive: [1] -1.1% | [2] 1.6% | [3] -18.9% | [4] -29.4% | [5] -6.05% | [6] -2.15%

O=C(NCc1ccccc1)NC(c1ccccc1)(c1ccccc1)c1ccccc1
inactive: [1] 28.9% | [2] 14.2% | [3] 34.6% | [4] 11.8% | [5] -4.25% | [6] 30.9%

Cc1ccc(S(=O)(=O)OC(CI)C2OC(c3ccccc3)OC3COC(c4ccccc4)OC32)cc1 (stereo unspecified)
inactive: [1] 0.25% | [2] 13.2% | [3] 7.7% | [4] 8.6% | [5] 16.1% | [6] 25.6%

CC1(C)Cc2ccccc2C(C)(Cl)C(=O)N1 (stereo unspecified)
inactive: [1] -10.8% | [2] 0.3% | [3] 6.4% | [4] 17.9% | [5] -26.9% | [6] 17.8%

Reference: PubChem BioAssay (NCI)
